Source: PubChem BioAssay
Results filed as inconclusive are left out. Calls of active or inactive are those of the source.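 The calls were made as follows, unless noted: active = cell viability at or below a set limit in both duplicate runs, the limit being the all-compound median minus 4 SD (cut at about 23% in these data, passing the limit was not always enough); inconclusive = no clear call, values can overlap the other calls; inactive = the rest.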

Assay: viability gain of MRP-1-high H69AR cells under doxorubicin, pilot screen, MRP-1 activator project, CellTiter-Glo, duplicate (AID 807;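 active = viability increase at or above a cutoff of the median across tested compounds plus 3 SD, cut at about 8.5% in these data, passing the limit was not always enough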;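 also: compound pretreatment 18-22 h then 72 h combined with doxorubicin; 0% = doxorubicin alone and 100% = vehicle without doxorubicin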)
Conditions: H69AR viability with doxorubicin, CellTiter-Glo luminescence; at 10 µM; active compounds read high

Row | Structure (SMILES) | viability increase
1 | CC(C)CC(NS(=O)(=O)c1ccc2c(c1)oc(=O)n2C)C(=O)NCc1cccnc1 (stereo not drawn) | -0.08% (inactive)
2 | Cc1csc2ncc(C(=O)NCc3ccccn3)c(=O)n12 | -0.65% (inactive)
3 | O=S(=O)(c1ccccc1)N1CCN(C2CCN(Cc3ccccc3)CC2)CC1 | -1.86% (inactive)
4 | C=CCn1c(SCC(=O)Nc2cc(C)nn2-c2ccccc2)nnc1C1CCCCC1 | -1.14% (inactive)
5 | Cc1ccc(C)c(N2CCN(C(=O)c3cc4ccccc4oc3=O)CC2)c1 | 1.72% (inactive)
6 | COc1cc2c(cc1OC)C1=C(C#N)CN(C3CCCCC3)CN1CC2 | -3.47% (inactive)
7 | Cn1c(=O)oc2cc(S(=O)(=O)N3CCCC3)ccc21 | -2.12% (inactive)
8 | CC(=O)Nc1ccc(NC2(C)C(=O)c3ccccc3C2=O)cc1 | -1.88% (inactive)
9 | COc1cccc(-c2nc(CS(=O)CC(=O)NCc3ccccc3Cl)c(C)o2)c1 (stereo not drawn) | -3.78% (inactive)
10 | CC(=O)c1ccc(C(=O)Nc2ccc(N3CCOCC3)cc2)cc1 | 3.45% (inactive)
11 | CCOC(=O)N1CCC(N2C(=O)c3ccc(C(=O)NCc4ccc(F)cc4)cc3C2=O)CC1 | -1.21% (inactive)
12 | Cc1ccccc1Cn1c(=O)[nH]c2ccccc21 | 0.06% (inactive)
13 | Cc1c(C#N)c2ccccc2n1CC(=O)NCCc1c[nH]c2ccccc12 | -6.08% (inactive)
14 | CCOC(=O)c1sc(NC(=O)c2ccc(Cl)s2)cc1C | 0.81% (inactive)
15 | COc1ccc(OC)c(NC(=O)c2c(NC(=O)CNCc3ccco3)sc3c2CCC3)c1 | -3.56% (inactive)
16 | CCCOc1ccc(N2C(=O)CC(N3CCN(c4ccccc4F)CC3)C2=O)cc1 (stereo not drawn) | 1.4% (inactive)
17 | CC(=O)Nc1nonc1-c1nc2ccccc2n1Cc1nnc(C)o1 | -3.32% (inactive)
18 | Cc1ccsc1C1NC(=O)c2c(sc3c2CCN(C)C3)N1 (stereo not drawn) | -1.41% (inactive)
19 | O=S(=O)(c1ccccc1)n1ccc2ccccc21 | -5.11% (inactive)
20 | CCCS(=O)(=O)N1CCn2c(nc3ccccc32)C1 | -0.37% (inactive)

Row | Structure (SMILES) | viability increase
21 | Cc1ccc(C2/C(=C(/O)c3ccccc3)C(=O)C(=O)N2CCN2CCOCC2)o1 (stereo not drawn) | -1.8% (inactive)
22 | CC(NC(=O)Cc1ccccc1)c1nc2ccccc2[nH]1 (stereo not drawn) | -1.22% (inactive)
23 | CCOC(=O)/C=C/S(=O)(=O)c1ccc(NC(C)=O)cc1 | -7.51% (inactive)
24 | COc1ccc2oc(-c3ccccc3)c(C(=O)N3CCOCC3)c2c1 | -3.95% (inactive)
25 | COc1ccccc1NC(=O)NCCN1C(=O)C2C3C=CC(C3)C2C1=O (stereo not drawn) | -0.36% (inactive)
26 | CCOC(=O)c1oc2cc(O)ccc2c(=O)c1-c1ccccc1OC | -1.98% (inactive)
27 | CC(=O)NC(CCS(C)(=O)=O)C(=O)Nc1ccc(Oc2ccccc2)cc1 (stereo not drawn) | -0.67% (inactive)
28 | O=C(NCc1ccncc1)C(F)(F)C(F)(F)C(=O)NCc1ccncc1 | -1.87% (inactive)
29 | COc1ccc(Cl)cc1N1C(=O)C2CCCN2C1c1ccccc1F (stereo not drawn) | -3.84% (inactive)
30 | COc1ccc(C)cc1NC(=O)c1cnc2scc(C)n2c1=O | -5.49% (inactive)
31 | CC(C)Cn1c(CNC(=O)c2ccccc2)nc2ccccc21 | -2.23% (inactive)
32 | Cc1cccc(Nc2ncnc3nc[nH]c23)c1 | -1.96% (inactive)
33 | COCCn1c(SCCN2CCOCC2)nc2c1c(=O)[nH]c(=O)n2C | 0.95% (inactive)
34 | CSCCC(/C(O)=C(\C#N)c1nc2ccccc2[nH]1)N1C(=O)c2ccccc2C1=O (stereo not drawn) | 0% (inactive)
35 | Cc1sc2nc(SC(C)C)nc(N)c2c1C | 0.28% (inactive)
36 | O=C(O)C1C2C=CC(C2)C1C(=O)OCC1CCCO1 (stereo not drawn) | -1.53% (inactive)
37 | O=C(OCCN(C1=NS(=O)(=O)c2ccccc21)c1ccc(Cl)cc1)c1ccco1 | -5.7% (inactive)
38 | Brc1ccc(-c2noc(COc3ccc4c(c3)CCC4)n2)o1 | 2.86% (inactive)
39 | CCOC(=O)N1CCC(Nc2cc(C)nc3c(-c4ccccc4OC)c(C)nn23)CC1 | -6.98% (inactive)

Assay: growth suppression of beta-catenin knockout HCT116, pilot screen, human colon tumor cells (AID 823);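 also: 0% = wells killed by 20 µM Hyamine and 100% = untreated DMSO cell wells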
Conditions: CellTiter-Glo, 60 h, at 10 µM, active compounds read low

Row | Structure (SMILES) | viability
40 | CC(C)CC(NS(=O)(=O)c1ccc2c(c1)oc(=O)n2C)C(=O)NCc1cccnc1 (stereo not drawn) | 112% (inactive)
41 | Cc1csc2ncc(C(=O)NCc3ccccn3)c(=O)n12 | 100% (inactive)
42 | O=S(=O)(c1ccccc1)N1CCN(C2CCN(Cc3ccccc3)CC2)CC1 | 90.3% (inactive)
43 | C=CCn1c(SCC(=O)Nc2cc(C)nn2-c2ccccc2)nnc1C1CCCCC1 | 90.8% (inactive)
44 | Cc1ccc(C)c(N2CCN(C(=O)c3cc4ccccc4oc3=O)CC2)c1 | 100% (inactive)
45 | COc1cc2c(cc1OC)C1=C(C#N)CN(C3CCCCC3)CN1CC2 | 90% (inactive)
46 | Cn1c(=O)oc2cc(S(=O)(=O)N3CCCC3)ccc21 | 102% (inactive)
47 | CC(=O)Nc1ccc(NC2(C)C(=O)c3ccccc3C2=O)cc1 | 99.4% (inactive)
48 | COc1cccc(-c2nc(CS(=O)CC(=O)NCc3ccccc3Cl)c(C)o2)c1 (stereo not drawn) | 92.4% (inactive)
49 | CC(=O)c1ccc(C(=O)Nc2ccc(N3CCOCC3)cc2)cc1 | 98.5% (inactive)
50 | CCOC(=O)N1CCC(N2C(=O)c3ccc(C(=O)NCc4ccc(F)cc4)cc3C2=O)CC1 | 98.1% (inactive)
51 | Cc1ccccc1Cn1c(=O)[nH]c2ccccc21 | 96.5% (inactive)
52 | Cc1c(C#N)c2ccccc2n1CC(=O)NCCc1c[nH]c2ccccc12 | 52.7% (inactive)
53 | CCOC(=O)c1sc(NC(=O)c2ccc(Cl)s2)cc1C | 105% (inactive)
54 | COc1ccc(OC)c(NC(=O)c2c(NC(=O)CNCc3ccco3)sc3c2CCC3)c1 | 95.8% (inactive)
55 | CCCOc1ccc(N2C(=O)CC(N3CCN(c4ccccc4F)CC3)C2=O)cc1 (stereo not drawn) | 94.7% (inactive)
56 | CC(=O)Nc1nonc1-c1nc2ccccc2n1Cc1nnc(C)o1 | 99.7% (inactive)
57 | Cc1ccsc1C1NC(=O)c2c(sc3c2CCN(C)C3)N1 (stereo not drawn) | 97.5% (inactive)
58 | O=S(=O)(c1ccccc1)n1ccc2ccccc21 | 87.4% (inactive)
59 | CCCS(=O)(=O)N1CCn2c(nc3ccccc32)C1 | 106% (inactive)

Row | Structure (SMILES) | viability
60 | Cc1ccc(C2/C(=C(/O)c3ccccc3)C(=O)C(=O)N2CCN2CCOCC2)o1 (stereo not drawn) | 104% (inactive)
61 | CC(NC(=O)Cc1ccccc1)c1nc2ccccc2[nH]1 (stereo not drawn) | 108% (inactive)
62 | CCOC(=O)/C=C/S(=O)(=O)c1ccc(NC(C)=O)cc1 | 82.4% (inactive)
63 | COc1ccc2oc(-c3ccccc3)c(C(=O)N3CCOCC3)c2c1 | 94.3% (inactive)
64 | COc1ccccc1NC(=O)NCCN1C(=O)C2C3C=CC(C3)C2C1=O (stereo not drawn) | 106% (inactive)
65 | CCOC(=O)c1oc2cc(O)ccc2c(=O)c1-c1ccccc1OC | 98.4% (inactive)
66 | CC(=O)NC(CCS(C)(=O)=O)C(=O)Nc1ccc(Oc2ccccc2)cc1 (stereo not drawn) | 101% (inactive)
67 | O=C(NCc1ccncc1)C(F)(F)C(F)(F)C(=O)NCc1ccncc1 | 93.9% (inactive)
68 | COc1ccc(Cl)cc1N1C(=O)C2CCCN2C1c1ccccc1F (stereo not drawn) | 93% (inactive)
69 | COc1ccc(C)cc1NC(=O)c1cnc2scc(C)n2c1=O | 87.8% (inactive)
70 | CC(C)Cn1c(CNC(=O)c2ccccc2)nc2ccccc21 | 99.6% (inactive)
71 | Cc1cccc(Nc2ncnc3nc[nH]c23)c1 | 101% (inactive)
72 | COCCn1c(SCCN2CCOCC2)nc2c1c(=O)[nH]c(=O)n2C | 104% (inactive)
73 | CSCCC(/C(O)=C(\C#N)c1nc2ccccc2[nH]1)N1C(=O)c2ccccc2C1=O (stereo not drawn) | 89.8% (inactive)
74 | Cc1sc2nc(SC(C)C)nc(N)c2c1C | 103% (inactive)
75 | O=C(O)C1C2C=CC(C2)C1C(=O)OCC1CCCO1 (stereo not drawn) | 98.1% (inactive)
76 | O=C(OCCN(C1=NS(=O)(=O)c2ccccc21)c1ccc(Cl)cc1)c1ccco1 | 82.2% (inactive)
77 | Brc1ccc(-c2noc(COc3ccc4c(c3)CCC4)n2)o1 | 95.8% (inactive)
78 | CCOC(=O)N1CCC(Nc2cc(C)nc3c(-c4ccccc4OC)c(C)nn23)CC1 | 81.3% (inactive)
